Data on 12 compounds can be found in PubChem BioAssay (NCI).

Some test systems named below: HCT-15 colon; HT29 colon; SNB-75 CNS; SNB-19 CNS; U251 CNS; PC-3 prostate; SK-MEL-5 melanoma; UACC-62 melanoma; LOX IMVI melanoma; SK-MEL-28 melanoma.
What all share (test): NCI-60 one-dose screen, 48 h (100 = growth as untreated, 0 = no growth, -100 = all killed)
Holding throughout (conditions): 10 µM unless noted

About 83,000 compounds went through this panel and 20% of them were active in at least one assay; those are over-represented in the sample as a whole.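 Single-concentration screen, 48 h exposure, 96-well plates. Endpoint: percent growth. Below 10 = active.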 Values without a mark were called inactive. Activity calls are given as the source filed them.

`c1coc(-c2c3ccc(=[N+]4CCCCC4)cc-3oc3cc(N4CCCCC4)ccc23)c1`: the growth in the assay on HCT-15 colon is -80.7% (active); with HT29 colon it was -80.9% (active); with SNB-75 CNS it was -67.8% (active); in the assay on SNB-19 CNS, -93.2% (active); in the assay with U251 CNS, -85.2% (active); in the assay on PC-3 prostate, -73.8% (active). For the same compound, the growth with SK-MEL-5 melanoma was -90.7% (active); in the assay with UACC-62 melanoma, -81.3% (active); in the assay with LOX IMVI melanoma, -87.2% (active); in the assay with SK-MEL-28 melanoma it was -88.7% (active).
For `COc1cccc(-c2nn(-c3ccccc3)cc2-c2ccnc(NCCCNC(=O)c3ccc(F)cc3)c2)c1`, the growth in the assay with HCT-15 colon is 24.9%; in the assay on HT29 colon, 11.7%; in the assay with SNB-75 CNS, 46.2%; with SNB-19 CNS it was 67.2%; in the assay with U251 CNS it was 36.4%; in the assay on PC-3 prostate it was 27.1%. For the same compound, the growth in the assay on SK-MEL-5 melanoma is 6.09% (active); in the assay on UACC-62 melanoma it was 40.1%; in the assay with LOX IMVI melanoma it was 55.7%; in the assay on SK-MEL-28 melanoma, 58.7%.
As for `c1ccc2c(c1)nc(CN1CCOCC1)n1cc(N3CCCC3)nc21`, the growth in the assay on HCT-15 colon is 97.3%; with HT29 colon, 111%; with SNB-75 CNS, 89.7%; in the assay with SNB-19 CNS, 102%; in the assay on U251 CNS it was 102%; with PC-3 prostate it was 82.1%. Also, the growth in the assay on SK-MEL-5 melanoma is 98%; in the assay with UACC-62 melanoma it was 100%; in the assay with LOX IMVI melanoma it was 102%; with SK-MEL-28 melanoma, 118%.
On to `Cc1cccc(-c2nc(N(C)c3ccc4ncsc4c3)c3ccccc3n2)n1`, for which the growth with HCT-15 colon is 51.5%; in the assay on HT29 colon it was 50.1%; in the assay on SNB-75 CNS it was 94%; in the assay on SNB-19 CNS it was 77.1%; in the assay on U251 CNS it was 82.2%; in the assay with PC-3 prostate it was 45.5%. The growth in the assay on SK-MEL-5 melanoma was 22.4%; with UACC-62 melanoma, 50.4%; with LOX IMVI melanoma, 77.5%; with SK-MEL-28 melanoma, 72%.
For `Cc1nc2ccccc2c(/C=C/c2ccc(Cl)cc2)c1C(=O)/C=C/c1ccc(F)cc1`, the growth was -15.4% (active) in the assay on HCT-15 colon; 5.82% (active) in the assay on HT29 colon; 51.7% in the assay on SNB-75 CNS; -26% (active) with SNB-19 CNS; -76.8% (active) in the assay with U251 CNS; 20.4% with PC-3 prostate. For the same compound, the growth in the assay with SK-MEL-5 melanoma was 8.11% (active); with UACC-62 melanoma, 0.679% (active); in the assay on LOX IMVI melanoma, -90.3% (active); in the assay with SK-MEL-28 melanoma it was -27.7% (active).
`Nc1n[nH]c(-c2cc(Cl)ccc2O)c1-c1ccccc1`: the growth in the assay on HCT-15 colon was 78.5%; with HT29 colon, 102%; in the assay on SNB-75 CNS, 86%; with SNB-19 CNS, 102%; in the assay with U251 CNS it was 89.2%; with PC-3 prostate it was 81%. Further, the growth with SK-MEL-5 melanoma was 92.2%; with UACC-62 melanoma it was 66.6%; with LOX IMVI melanoma, 79.6%; in the assay with SK-MEL-28 melanoma it was 122%.
As for `COc1cc(/C=N/Nc2ncc(-c3cc4cc5c(cc4o3)OCO5)s2)cc(OC)c1OC`, the growth with HCT-15 colon was 35.7%; in the assay with HT29 colon, 56.2%; in the assay with SNB-75 CNS it was 72.4%; in the assay on SNB-19 CNS it was 76.1%; with U251 CNS, 68.1%; in the assay on PC-3 prostate, 21.5%. For the same compound, the growth is 4.87% (active) with SK-MEL-5 melanoma, 33.7% in the assay with UACC-62 melanoma, 36.1% in the assay on LOX IMVI melanoma and 60.7% with SK-MEL-28 melanoma.
For the compound `C#CCOc1nc(C)cc(C)c1C#N`, the growth in the assay on HCT-15 colon was 96%; in the assay on HT29 colon, 107%; in the assay with SNB-75 CNS, 79.6%; in the assay with SNB-19 CNS it was 96.2%; with U251 CNS, 98.1%; in the assay with PC-3 prostate, 140%. The growth in the assay with SK-MEL-5 melanoma is 98.9%; with UACC-62 melanoma it was 93.5%; with LOX IMVI melanoma it was 97.4%; in the assay on SK-MEL-28 melanoma it was 111%.
In the case of `CCCCCCCC/C=C\CCCCCCCCOc1ccccc1CC(=O)NCC[N+](C)(C)C`, the growth is 56.6% with HCT-15 colon; 33.4% in the assay with HT29 colon; 45.9% with SNB-75 CNS; 25.3% in the assay with SNB-19 CNS; 12.7% in the assay with U251 CNS; 4.4% (active) in the assay with PC-3 prostate. Also, the growth with SK-MEL-5 melanoma is 74.7%; in the assay on UACC-62 melanoma, 66.5%; with LOX IMVI melanoma, 74.1%; with SK-MEL-28 melanoma, 88.8%.
Regarding `CN(C)CCCn1c(=O)c2ccccc2c2ccccc21`, the growth in the assay with HCT-15 colon was 64.7%; with HT29 colon, 50%; in the assay with SNB-75 CNS, 85.9%; with SNB-19 CNS it was 73.4%; in the assay with U251 CNS it was 87.9%; in the assay with PC-3 prostate it was 70%. The growth in the assay on SK-MEL-5 melanoma was 79.7%; in the assay on UACC-62 melanoma, 82.2%; in the assay on LOX IMVI melanoma, 56.5%; in the assay with SK-MEL-28 melanoma it was 103%.
On to `C=C(C)[C@@H]1CC[C@]2(C)[C@H](CC=C3[C@@H]4CC(C)(C)CC[C@]4(C(N)=O)CC[C@]32C)[C@@]1(C)CCC#N`, for which the growth in the assay with HCT-15 colon was 14.8%; with HT29 colon, 39.3%; in the assay on SNB-75 CNS, 29.3%; with SNB-19 CNS, 47.7%; in the assay on U251 CNS it was 30.6%; in the assay on PC-3 prostate, -0.165% (active). For the same compound, the growth in the assay with SK-MEL-5 melanoma is -2.59% (active); in the assay on UACC-62 melanoma, 15.7%; with LOX IMVI melanoma, 36.9%; with SK-MEL-28 melanoma it was 45.8%.
Take `COC(=O)[C@]12CC[C@@H](C)[C@H](C)[C@@H]1C1=CC[C@@H]3[C@@]4(C)C(C=O)=C[C@@](C)(COC(=O)c5ccco5)C4=CC[C@@]3(C)[C@]1(C)CC2`: the growth is -31.9% (active) with HCT-15 colon; -0.473% (active) in the assay with HT29 colon; 20% in the assay with SNB-75 CNS; 36.5% in the assay on SNB-19 CNS; -4.29% (active) with U251 CNS; 14.1% in the assay with PC-3 prostate. Moreover, the growth is -87.1% (active) in the assay on SK-MEL-5 melanoma, -11.1% (active) in the assay on UACC-62 melanoma, -86.3% (active) with LOX IMVI melanoma and -45.5% (active) in the assay with SK-MEL-28 melanoma.
